Screens: PubChem BioAssay, Center for Chemical Genomics, University of Michigan
Dicer inh: blocks human Dicer maturation of pre-miR-21; Q9UPY3; cat-ELCCA pre-miR-21 Dicer processing, chemiluminescence; hits give high values; z-score at 25 µM; 47,000 compounds, 6% hits; in the data active = z-score above about 3, passing the limit was not always enough;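 also: higher signal means more uncleaved substrate so more Dicer inhibition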
A number is an active result; i = inactive. Many of the other results were omitted from the sample, so hits are more common in it than they were.

SMILES	Dicer inh
Cc1c(-c2cccs2)n[nH]c(=O)c1C	i
CSCCNC(=O)c1ccccc1N	i
Cc1ccc(Nc2nc(C(F)(F)F)cs2)cc1	i
Cc1cc(C)c(C#N)c(OCC(=O)Nc2ccccc2)n1	i
CC[C@]12CCCN3CCc4c(n(c5ccccc45)C(=O)C1)[C@@H]32	i
O=C(c1ccncc1)N(c1ccc2oc(=O)sc2c1)S(=O)(=O)c1ccc(F)cc1	3.2
Cn1c(S(=O)(=O)Cc2ccc(Cl)cc2)nc2ccccc21	i
Cc1ccccc1-n1c(=O)c2ccccc2n2c(=O)[nH]nc12	i
COc1ccccc1N1C(=O)C2C(c3ccccc3)=NN(c3ccccc3)C2C1=O (centres undefined)	i
CCCc1cc(=O)[nH]c(SCc2ccccc2Cl)n1	i
CCOC(=O)c1[nH]c(C)c(C(C)=O)c1C	i
COc1cccc(C2C(C(=O)OC3CCCC3)=C(C)NC3=C2C(=O)CC(c2ccccc2)C3)c1OC (centres undefined)	i
C=CCN1C(=O)C(O)(CC(=O)c2ccc(CC)cc2)c2ccccc21 (centres undefined)	3.2
COc1cc(OC)cc(C(=O)Nc2c[nH]c(=O)[nH]c2=O)c1	i
O=C(N1CCN(c2ccccc2)CC1)N1c2ccccc2Sc2ccccc21	i
Cc1ccc(S(=O)(=O)C(CC(=O)c2ccco2)c2ccc(Cl)cc2)cc1 (centres undefined)	i
O=C1CC(c2ccc(Cl)cc2)c2c(n[nH]c2-c2ccccc2)N1 (centres undefined)	i
COC(=O)c1ccc(NC2SC(=O)N(c3ccccc3)C2=O)cc1 (centres undefined)	i
CCOC(=O)c1c(NC(=S)NCc2ccccc2)sc2c1CCN(C(=O)OCC)C2	3.67
Cn1c(=O)c2c(nc(NCCCO)n2Cc2ccc(Cl)cc2)n(C)c1=O	3.61
O=C(CSc1nc2ccccc2nc1N1CCCC1)NCc1ccc2c(c1)OCO2	i
CCOC(=O)Cn1nc(-c2cccs2)c(C#N)c1SC	i
O=C1CCC(=O)N1CC(=O)N1c2ccccc2Sc2ccccc21	i
NC(Cc1c[nH]c2ccccc12)C(=O)O (centres undefined)	i
CCOC(=O)c1c(NC(=O)CN2CCc3ccccc32)sc2c1CCN(C(=O)OCC)C2	i
SMILES	Dicer inh
CCOC(=O)C1=C(C)Nc2nc3ccccc3n2C1c1ccc(C(C)C)cc1 (centres undefined)	i
C=CCSc1ncnc2c1sc1nc(C)cc(C)c12	3.1
CN1C2=C(C(=O)CC(C)(C)C2)C(c2ccc(O)cc2)C2=C1CC(C)(C)CC2=O	i
CC1(C)CC(=O)C2=C(C1)N=C1c3ccccc3C(=O)C1C2c1cc(Br)ccc1O (centres undefined)	i
O=C(O)/C=C/C(=O)Nc1ccc(C2CCCCC2)cc1	i
COc1ccc(C2N3CC4(C)CN2CC(C)(C3)C4)cc1OC (centres undefined)	i
CC1=C(C(=O)OCCOC(C)C)C(c2cccc(F)c2)C2=C(CCCC2=O)N1 (centres undefined)	i
CCOC(=O)NC(=O)c1cn(Cc2ccccn2)c(=O)[nH]c1=O	i
CCOC(=O)CC(=O)CSc1nc(N)c2c3c(sc2n1)CCC3	i
CC(C)(C)c1ccc(-c2nc3cc(NC(=O)c4ccc([N+](=O)[O-])o4)ccc3o2)cc1	i
CCOC(=O)Oc1cc2oc(=O)sc2cc1Cl	i
CSc1nsc(SC)c1C(=O)O	i
COCCOC(=O)c1c(C)oc2ccc(OC/C=C/c3ccccc3)cc12	i
OC1=C(O)c2nc3cc(F)ccc3nc21	3.1
Cc1cc(C)cc(NC(=O)/C=C/C(=O)O)c1	7.1
COc1cc2c(c(OC)c1)C(=O)O[C@@H](C)CCCC(=O)CCC/C=C/2	i
CCOC(=O)NC(NCCc1cc2ccccc2[nH]1)(C(F)(F)F)C(F)(F)F	i
CC(C)NC(=O)CSc1nnc(-c2ccc3ncccc3c2)n1C	3.1
COc1ccccc1C1Nc2ccccc2NC2=C1C(=O)CC(c1ccccc1)C2 (centres undefined)	i
Clc1ccc(-c2csc(Nc3ccccc3)n2)cc1	i
Cc1cc(C)c2c(N)c(C(=O)O)sc2n1	i
Cc1cccc(C)c1-n1nnnc1SCc1ccccc1Cl	i
Clc1ccc(CSc2ncn[nH]2)cc1	i
O=C(c1nn2c(c1Br)NC(c1cccs1)CC2C(F)(F)F)N1CCOCC1 (centres undefined)	i
CC(=O)Nc1cc(C)c(Br)cc1[N+](=O)[O-]	i
SMILES	Dicer inh
Cn1c2c(c(=O)[nH]c1=O)C(c1ccc(Cl)cc1)C1=C(N2)c2ccccc2C1=O (centres undefined)	i
O=c1oc(-c2cccs2)nc2sc3c(c12)CCCCC3	i
Cc1ccc(S(=O)(=O)NC(=O)NCc2ccc(C#N)cc2)cc1	i
O=C(CC1(O)C(=O)Nc2ccccc21)c1ccc(Br)cc1 (centres undefined)	i
CC(C)S(=O)(=O)c1csc(NC(=O)Nc2ccccc2Cl)c1Cl	3.8
CNC(=S)N[C@H]1[C@H](OC)O[C@H](COC(C)=O)[C@@H](OC(C)=O)[C@@H]1OC(C)=O	i
Cc1cc(Cl)ccc1NNC(N)=S	i
